Test results from paper PMC7862700, “An all-to-all approach to the identification of sequence-specific readers for epigenetic DNA modifications on cytosine”.

Assays:
Assay in all cases: DAPPL (digital affinity profiling via proximity ligation, sequencing); 10 mM Tris-HCl pH 7.5, 50 mM NaCl, 1 mM DTT, 4% glycerol, room temperature, 30 min; GST-TFs on glutathione beads, 16-mer random dsDNA library, 0.1% formaldehyde crosslink after washing; high values mean tight binding
Conditions in all cases: protein: recombinant; tags: N-terminal GST; dsDNA, one strand shown
[1] = molecular target: T1, FLI1 (Homo sapiens, UniProt Q01543 1-452)
T1 sequence: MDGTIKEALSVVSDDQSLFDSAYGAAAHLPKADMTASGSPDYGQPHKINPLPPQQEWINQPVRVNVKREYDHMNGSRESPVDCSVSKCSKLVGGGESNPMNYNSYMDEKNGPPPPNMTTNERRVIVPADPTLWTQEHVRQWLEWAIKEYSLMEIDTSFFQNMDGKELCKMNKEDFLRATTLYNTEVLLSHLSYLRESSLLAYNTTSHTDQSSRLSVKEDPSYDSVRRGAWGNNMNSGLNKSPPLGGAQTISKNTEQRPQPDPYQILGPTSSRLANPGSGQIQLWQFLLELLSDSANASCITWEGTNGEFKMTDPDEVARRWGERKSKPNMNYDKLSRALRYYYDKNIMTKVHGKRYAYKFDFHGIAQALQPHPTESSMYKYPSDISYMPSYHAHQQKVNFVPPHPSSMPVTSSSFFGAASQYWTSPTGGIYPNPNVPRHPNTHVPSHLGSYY
Method in brief: (§1)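 Binding signal is given per hexamer as its read frequency for a factor divided by its frequency in the tag-only sample. GST-fused human transcription factors were expressed in yeast, captured on glutathione beads, barcoded with DNA and pooled with that sample, then incubated with 200 nmole of a 16-mer random double-stranded DNA library in Tris/NaCl/DTT/glycerol buffer for 30 min at room temperature. The pools were then washed, crosslinked, proximity-ligated, amplified by PCR and sequenced on an Illumina NextSeq500.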

[2] = molecular target: T2, ELK1 (Homo sapiens, UniProt P19419 1-428)
T2 sequence: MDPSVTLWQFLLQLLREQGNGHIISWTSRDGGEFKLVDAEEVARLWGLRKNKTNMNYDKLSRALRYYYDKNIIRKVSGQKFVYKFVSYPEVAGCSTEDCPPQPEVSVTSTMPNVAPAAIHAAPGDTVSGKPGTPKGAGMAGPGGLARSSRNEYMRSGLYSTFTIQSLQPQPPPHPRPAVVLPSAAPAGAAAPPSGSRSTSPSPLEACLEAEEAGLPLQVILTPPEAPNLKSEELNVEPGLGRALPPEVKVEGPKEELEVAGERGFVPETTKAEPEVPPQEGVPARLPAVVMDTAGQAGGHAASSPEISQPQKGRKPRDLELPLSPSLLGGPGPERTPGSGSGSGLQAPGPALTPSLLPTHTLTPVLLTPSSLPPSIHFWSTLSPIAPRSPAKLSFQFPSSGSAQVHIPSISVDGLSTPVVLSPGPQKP
Method in brief: as §1

[3] = molecular target: T3, GABPA (Homo sapiens, UniProt Q06546 1-454)
T3 sequence: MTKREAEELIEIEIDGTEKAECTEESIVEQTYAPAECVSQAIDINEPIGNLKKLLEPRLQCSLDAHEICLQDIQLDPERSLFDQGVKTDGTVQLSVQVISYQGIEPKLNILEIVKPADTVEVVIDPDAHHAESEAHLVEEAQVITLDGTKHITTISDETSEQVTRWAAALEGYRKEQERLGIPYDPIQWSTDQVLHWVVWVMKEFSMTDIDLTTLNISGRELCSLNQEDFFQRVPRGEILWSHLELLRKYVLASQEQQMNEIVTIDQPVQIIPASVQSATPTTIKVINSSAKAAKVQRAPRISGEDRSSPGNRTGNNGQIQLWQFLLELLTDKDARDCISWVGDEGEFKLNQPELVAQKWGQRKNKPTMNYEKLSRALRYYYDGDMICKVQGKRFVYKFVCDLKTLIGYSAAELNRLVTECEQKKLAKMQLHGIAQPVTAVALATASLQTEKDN
Method in brief: as §1

[4] = molecular target: T4, ERG (Homo sapiens, UniProt P11308 1-479)
T4 sequence: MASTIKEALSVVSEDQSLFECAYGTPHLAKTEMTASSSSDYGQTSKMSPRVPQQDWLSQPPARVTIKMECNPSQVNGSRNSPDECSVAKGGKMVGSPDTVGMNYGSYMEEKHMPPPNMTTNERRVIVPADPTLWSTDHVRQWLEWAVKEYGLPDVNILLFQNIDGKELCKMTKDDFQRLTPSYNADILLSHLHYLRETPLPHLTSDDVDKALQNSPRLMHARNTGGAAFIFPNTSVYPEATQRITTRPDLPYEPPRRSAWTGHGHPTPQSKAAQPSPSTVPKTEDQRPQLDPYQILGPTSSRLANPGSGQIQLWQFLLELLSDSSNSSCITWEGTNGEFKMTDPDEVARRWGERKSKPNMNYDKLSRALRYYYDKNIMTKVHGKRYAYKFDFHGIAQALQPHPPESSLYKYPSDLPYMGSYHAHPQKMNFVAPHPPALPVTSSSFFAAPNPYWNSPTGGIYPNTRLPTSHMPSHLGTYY
Method in brief: as §1

[5] = molecular target: ELF1 (Homo sapiens, UniProt P32519 1-619)
Method in brief: as §1

[6] = molecular target: T5, EHF (Homo sapiens, UniProt Q9NZC4 1-300)
T5 sequence: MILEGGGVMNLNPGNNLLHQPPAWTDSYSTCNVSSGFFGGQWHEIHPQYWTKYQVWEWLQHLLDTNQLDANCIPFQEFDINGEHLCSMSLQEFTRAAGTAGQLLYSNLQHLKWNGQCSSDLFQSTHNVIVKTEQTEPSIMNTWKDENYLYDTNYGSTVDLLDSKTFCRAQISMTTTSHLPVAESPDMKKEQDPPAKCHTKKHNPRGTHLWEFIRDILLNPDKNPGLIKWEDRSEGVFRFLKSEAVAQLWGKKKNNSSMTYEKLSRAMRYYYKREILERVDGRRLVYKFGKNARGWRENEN
Method in brief: as §1

[7] = molecular target: SPI1 (Homo sapiens, UniProt P17947 1-270)
Method in brief: as §1

[8] = molecular target: T6, FEV (Homo sapiens, UniProt Q99581 1-238)
T6 sequence: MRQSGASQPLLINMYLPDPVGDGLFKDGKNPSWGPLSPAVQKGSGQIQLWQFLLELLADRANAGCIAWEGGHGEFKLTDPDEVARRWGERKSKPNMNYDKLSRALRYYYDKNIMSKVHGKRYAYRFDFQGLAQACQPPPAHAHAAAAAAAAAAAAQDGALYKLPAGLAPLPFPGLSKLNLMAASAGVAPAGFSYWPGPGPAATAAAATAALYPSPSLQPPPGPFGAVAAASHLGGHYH
Method in brief: as §1

[9] = molecular target: ETV5 (Homo sapiens, UniProt P41161 1-510)
Method in brief: as §1

[10] = molecular target: T7, SPIC (Homo sapiens, UniProt Q8N5J4 1-248)
T7 sequence: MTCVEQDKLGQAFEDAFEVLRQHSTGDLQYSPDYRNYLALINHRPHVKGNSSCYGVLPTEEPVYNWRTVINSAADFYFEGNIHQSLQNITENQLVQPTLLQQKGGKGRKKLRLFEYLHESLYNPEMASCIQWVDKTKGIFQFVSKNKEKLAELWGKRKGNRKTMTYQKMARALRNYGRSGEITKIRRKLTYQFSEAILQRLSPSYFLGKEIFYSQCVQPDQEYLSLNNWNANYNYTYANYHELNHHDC
Method in brief: as §1

[11] = molecular target: ELF4 (Homo sapiens, UniProt Q99607 1-663)
Method in brief: as §1

[12] = molecular target: ETV1 (Homo sapiens, UniProt P50549 1-477)
Method in brief: as §1

[13] = molecular target: T8, ERF (Homo sapiens, UniProt P50548 1-548)
T8 sequence: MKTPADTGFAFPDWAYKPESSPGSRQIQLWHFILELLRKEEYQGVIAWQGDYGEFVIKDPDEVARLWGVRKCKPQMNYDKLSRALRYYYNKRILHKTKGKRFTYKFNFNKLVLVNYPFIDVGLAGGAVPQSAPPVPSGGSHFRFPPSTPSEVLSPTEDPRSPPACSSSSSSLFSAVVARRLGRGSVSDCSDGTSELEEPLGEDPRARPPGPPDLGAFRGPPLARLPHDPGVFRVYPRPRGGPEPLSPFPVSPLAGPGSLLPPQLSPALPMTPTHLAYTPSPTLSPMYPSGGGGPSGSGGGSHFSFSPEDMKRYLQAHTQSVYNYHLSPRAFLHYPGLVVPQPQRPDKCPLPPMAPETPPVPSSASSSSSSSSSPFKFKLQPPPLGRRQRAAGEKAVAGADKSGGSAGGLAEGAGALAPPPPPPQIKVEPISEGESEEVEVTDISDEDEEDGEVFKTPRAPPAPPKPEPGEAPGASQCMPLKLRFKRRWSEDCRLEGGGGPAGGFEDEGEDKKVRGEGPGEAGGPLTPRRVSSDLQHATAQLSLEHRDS
Method in brief: as §1

[14] = molecular target: T9, ETV3L (Homo sapiens, UniProt Q6ZN32 1-361)
T9 sequence: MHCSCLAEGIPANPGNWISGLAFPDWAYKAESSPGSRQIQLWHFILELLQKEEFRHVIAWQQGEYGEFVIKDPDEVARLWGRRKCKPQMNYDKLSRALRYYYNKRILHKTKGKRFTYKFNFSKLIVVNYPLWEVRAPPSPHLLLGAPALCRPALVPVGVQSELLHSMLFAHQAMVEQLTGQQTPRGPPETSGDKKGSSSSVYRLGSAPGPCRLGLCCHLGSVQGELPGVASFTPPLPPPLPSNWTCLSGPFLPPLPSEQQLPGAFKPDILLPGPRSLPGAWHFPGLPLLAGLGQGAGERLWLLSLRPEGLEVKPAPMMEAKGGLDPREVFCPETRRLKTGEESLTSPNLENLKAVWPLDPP
Method in brief: as §1

[15] = molecular target: T10, ETS2 (Homo sapiens, UniProt P15036 1-469)
T10 sequence: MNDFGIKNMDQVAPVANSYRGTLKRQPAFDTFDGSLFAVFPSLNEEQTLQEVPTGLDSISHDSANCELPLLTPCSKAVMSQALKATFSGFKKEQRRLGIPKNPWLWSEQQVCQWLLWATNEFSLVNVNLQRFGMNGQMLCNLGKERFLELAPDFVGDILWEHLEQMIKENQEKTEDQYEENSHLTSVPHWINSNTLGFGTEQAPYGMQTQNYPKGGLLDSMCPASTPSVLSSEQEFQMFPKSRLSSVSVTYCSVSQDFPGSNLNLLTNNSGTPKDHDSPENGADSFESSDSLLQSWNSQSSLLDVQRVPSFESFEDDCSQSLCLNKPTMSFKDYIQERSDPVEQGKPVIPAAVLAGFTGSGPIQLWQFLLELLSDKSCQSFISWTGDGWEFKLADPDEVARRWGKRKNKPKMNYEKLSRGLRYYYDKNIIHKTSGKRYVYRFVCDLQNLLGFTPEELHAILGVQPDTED
Method in brief: as §1

[16] = molecular target: T11, ELF5 (Homo sapiens, UniProt Q9UKW6-2 1-255)
T11 sequence: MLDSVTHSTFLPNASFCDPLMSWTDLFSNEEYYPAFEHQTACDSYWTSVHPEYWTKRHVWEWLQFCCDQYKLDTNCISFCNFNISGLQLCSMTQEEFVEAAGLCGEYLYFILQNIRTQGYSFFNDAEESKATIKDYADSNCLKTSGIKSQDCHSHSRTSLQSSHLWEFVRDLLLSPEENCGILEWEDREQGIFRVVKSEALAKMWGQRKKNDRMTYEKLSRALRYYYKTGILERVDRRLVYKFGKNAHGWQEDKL
Method in brief: as §1

[17] = molecular target: T12, ETV3 (Homo sapiens, UniProt P41162-2 1-143)
T12 sequence: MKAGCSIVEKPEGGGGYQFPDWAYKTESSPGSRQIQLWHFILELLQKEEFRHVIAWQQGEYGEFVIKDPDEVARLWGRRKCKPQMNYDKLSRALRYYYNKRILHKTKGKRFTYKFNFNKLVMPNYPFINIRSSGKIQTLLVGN
Method in brief: as §1

[18] = molecular target: ETV6 (Homo sapiens, UniProt P41212 1-452)
Method in brief: as §1

[19] = molecular target: SPIB (Homo sapiens, UniProt Q01892 1-262)
Method in brief: as §1

Chain of ELF1 (P32519 whole entry): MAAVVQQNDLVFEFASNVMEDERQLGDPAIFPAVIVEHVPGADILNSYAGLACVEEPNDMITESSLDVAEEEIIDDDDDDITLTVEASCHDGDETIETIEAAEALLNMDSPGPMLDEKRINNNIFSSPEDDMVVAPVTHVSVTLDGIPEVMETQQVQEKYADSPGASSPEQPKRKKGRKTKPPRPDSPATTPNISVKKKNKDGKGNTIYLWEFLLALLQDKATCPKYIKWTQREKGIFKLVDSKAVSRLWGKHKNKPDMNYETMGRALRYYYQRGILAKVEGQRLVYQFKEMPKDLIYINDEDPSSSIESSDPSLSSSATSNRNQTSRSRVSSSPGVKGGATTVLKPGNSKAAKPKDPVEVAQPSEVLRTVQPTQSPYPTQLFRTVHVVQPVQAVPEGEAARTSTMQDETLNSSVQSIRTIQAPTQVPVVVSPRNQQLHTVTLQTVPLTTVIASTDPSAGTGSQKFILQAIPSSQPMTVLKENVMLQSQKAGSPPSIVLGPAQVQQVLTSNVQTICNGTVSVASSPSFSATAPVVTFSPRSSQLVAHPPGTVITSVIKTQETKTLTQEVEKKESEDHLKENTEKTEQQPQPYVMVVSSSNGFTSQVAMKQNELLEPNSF
Chain of ETV6 (P41212 whole entry): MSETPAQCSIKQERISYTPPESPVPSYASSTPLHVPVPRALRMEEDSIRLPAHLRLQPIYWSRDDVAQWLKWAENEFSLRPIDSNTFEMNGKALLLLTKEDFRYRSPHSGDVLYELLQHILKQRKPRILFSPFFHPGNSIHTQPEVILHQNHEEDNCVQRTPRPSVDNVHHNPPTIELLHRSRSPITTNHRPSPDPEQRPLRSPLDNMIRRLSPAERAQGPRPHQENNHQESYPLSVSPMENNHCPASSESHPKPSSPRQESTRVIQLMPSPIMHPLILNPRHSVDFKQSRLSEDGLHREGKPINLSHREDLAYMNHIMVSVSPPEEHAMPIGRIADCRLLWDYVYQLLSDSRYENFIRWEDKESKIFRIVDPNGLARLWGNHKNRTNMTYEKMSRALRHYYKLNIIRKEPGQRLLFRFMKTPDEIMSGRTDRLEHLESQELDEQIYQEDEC
Chain of ETV1 (P50549 whole entry): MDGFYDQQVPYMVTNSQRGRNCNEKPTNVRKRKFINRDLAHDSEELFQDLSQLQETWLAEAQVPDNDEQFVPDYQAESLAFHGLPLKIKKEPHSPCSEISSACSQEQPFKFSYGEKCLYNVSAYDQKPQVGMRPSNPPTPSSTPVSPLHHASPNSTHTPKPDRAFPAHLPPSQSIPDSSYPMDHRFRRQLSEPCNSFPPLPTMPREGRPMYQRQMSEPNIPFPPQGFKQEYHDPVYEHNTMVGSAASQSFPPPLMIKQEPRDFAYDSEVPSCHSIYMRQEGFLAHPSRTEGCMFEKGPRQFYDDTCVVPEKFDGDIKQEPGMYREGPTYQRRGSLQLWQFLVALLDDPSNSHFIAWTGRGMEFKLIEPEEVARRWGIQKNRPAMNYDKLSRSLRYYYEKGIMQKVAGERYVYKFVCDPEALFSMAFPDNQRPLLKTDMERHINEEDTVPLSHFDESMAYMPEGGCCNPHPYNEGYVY
Chain of ELF4 (Q99607 whole entry): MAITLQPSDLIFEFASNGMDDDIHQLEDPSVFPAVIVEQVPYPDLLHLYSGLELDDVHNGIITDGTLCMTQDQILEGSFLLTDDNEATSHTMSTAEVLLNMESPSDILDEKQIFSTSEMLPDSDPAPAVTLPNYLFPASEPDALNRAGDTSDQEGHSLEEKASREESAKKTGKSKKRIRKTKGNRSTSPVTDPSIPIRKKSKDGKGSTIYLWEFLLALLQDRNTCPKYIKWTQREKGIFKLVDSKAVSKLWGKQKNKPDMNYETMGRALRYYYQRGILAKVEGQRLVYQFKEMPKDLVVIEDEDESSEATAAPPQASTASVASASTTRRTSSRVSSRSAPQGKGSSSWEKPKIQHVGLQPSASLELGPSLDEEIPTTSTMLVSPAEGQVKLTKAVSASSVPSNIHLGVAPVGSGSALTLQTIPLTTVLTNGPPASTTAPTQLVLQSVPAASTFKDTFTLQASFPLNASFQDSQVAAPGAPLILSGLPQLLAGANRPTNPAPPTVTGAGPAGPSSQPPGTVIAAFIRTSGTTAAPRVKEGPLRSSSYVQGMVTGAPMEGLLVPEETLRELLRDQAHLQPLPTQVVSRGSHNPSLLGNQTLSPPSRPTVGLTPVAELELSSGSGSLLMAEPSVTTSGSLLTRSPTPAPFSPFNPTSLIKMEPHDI
Chain of ETV5 (P41161 whole entry): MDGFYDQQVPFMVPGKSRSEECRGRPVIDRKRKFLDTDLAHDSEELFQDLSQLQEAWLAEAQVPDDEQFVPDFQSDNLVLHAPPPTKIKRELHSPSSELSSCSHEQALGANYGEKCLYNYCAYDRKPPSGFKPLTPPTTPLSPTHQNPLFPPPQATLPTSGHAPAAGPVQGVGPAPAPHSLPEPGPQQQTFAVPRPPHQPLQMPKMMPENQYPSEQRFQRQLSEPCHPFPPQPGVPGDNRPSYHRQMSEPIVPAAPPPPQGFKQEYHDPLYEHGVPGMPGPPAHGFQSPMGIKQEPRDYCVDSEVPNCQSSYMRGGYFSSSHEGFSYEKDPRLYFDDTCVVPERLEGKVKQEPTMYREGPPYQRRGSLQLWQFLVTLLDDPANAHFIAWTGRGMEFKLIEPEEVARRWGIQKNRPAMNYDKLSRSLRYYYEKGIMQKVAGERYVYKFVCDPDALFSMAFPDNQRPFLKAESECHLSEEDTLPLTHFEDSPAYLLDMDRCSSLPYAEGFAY
Chain of SPIB (Q01892 whole entry): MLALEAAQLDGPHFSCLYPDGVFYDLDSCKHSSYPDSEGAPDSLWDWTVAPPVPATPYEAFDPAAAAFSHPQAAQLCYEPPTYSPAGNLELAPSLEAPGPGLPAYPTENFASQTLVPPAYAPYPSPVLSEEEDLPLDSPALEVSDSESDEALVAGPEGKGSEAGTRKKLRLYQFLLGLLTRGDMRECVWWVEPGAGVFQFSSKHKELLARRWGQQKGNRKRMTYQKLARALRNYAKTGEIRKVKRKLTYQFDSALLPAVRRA

Sequence	binding signal [1]	binding signal [2]	binding signal [3]	binding signal [4]	binding signal [5]	binding signal [6]	binding signal [7]	binding signal [8]	binding signal [9]	binding signal [10]	binding signal [11]	binding signal [12]	binding signal [13]	binding signal [14]	binding signal [15]	binding signal [16]	binding signal [17]	binding signal [18]	binding signal [19]
GTACGC	1.05 fold enrichment (6-mer frequency, TF over GST control)	1.03 fold enrichment (6-mer frequency, TF over GST control)	1.04 fold enrichment (6-mer frequency, TF over GST control)	1.09 fold enrichment (6-mer frequency, TF over GST control)	1.05 fold enrichment (6-mer frequency, TF over GST control)	1.03 fold enrichment (6-mer frequency, TF over GST control)	1.05 fold enrichment (6-mer frequency, TF over GST control)	1.1 fold enrichment (6-mer frequency, TF over GST control)	1.08 fold enrichment (6-mer frequency, TF over GST control)	1.2 fold enrichment (6-mer frequency, TF over GST control)	1.05 fold enrichment (6-mer frequency, TF over GST control)	1.09 fold enrichment (6-mer frequency, TF over GST control)	1.05 fold enrichment (6-mer frequency, TF over GST control)	1.11 fold enrichment (6-mer frequency, TF over GST control)	1.06 fold enrichment (6-mer frequency, TF over GST control)	1.06 fold enrichment (6-mer frequency, TF over GST control)	1.14 fold enrichment (6-mer frequency, TF over GST control)	1.07 fold enrichment (6-mer frequency, TF over GST control)	
GGCTCG	1.06 fold enrichment (6-mer frequency, TF over GST control)		1.02 fold enrichment (6-mer frequency, TF over GST control)	1.02 fold enrichment (6-mer frequency, TF over GST control)	1.05 fold enrichment (6-mer frequency, TF over GST control)				1.01 fold enrichment (6-mer frequency, TF over GST control)	1.12 fold enrichment (6-mer frequency, TF over GST control)	1.06 fold enrichment (6-mer frequency, TF over GST control)	1.01 fold enrichment (6-mer frequency, TF over GST control)		1.09 fold enrichment (6-mer frequency, TF over GST control)				1.06 fold enrichment (6-mer frequency, TF over GST control)	1.12 fold enrichment (6-mer frequency, TF over GST control)
